Screening data deposited in PubChem by National Center for Advancing Translational Sciences (NCATS).
Rows were chosen to be rich in hits. Some 14% of all compounds tested hit in one or more screens of this group.
Lassa entry inh: Lassa virus entry inhibition; Lassa virus pseudotype entry inhibition, cell reporter; Potency, µM (doses to about 37.9 µM), actives largely listed as inhibitors; actives 1.2% (n = 300,000); AID 540256; calls by dose curve; tested in HEK293 cells; also: nearly all actives have a fitted effect of over 50% in size
Pf growth 96h: P. falciparum growth inhibition at 96 hour, primary screen for plastid delayed-death inhibitors; P. falciparum luciferase reporter growth, 96 h; Potency, µM (titrated, usually from 28.7 µM), most hits filed as inhibitors; actives 6.9% (n = 320,000)
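Two-generation exposure (96 h) targets delayed-death phenotype. Reporter parasites carrying integrated firefly luciferase, in red cells at 2% hematocrit and 0.05% parasitemia final, kept at 37 C, 5% CO2; luminescence loss indicates inhibition.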
HCV inhibitor: blocks hepatitis C virus | Potency, µM (doses to about 41.8 µM), hits mostly inhibitors | Huh7.5.1 HCVcc-Cre infection, luciferase reporter, 44 h | AID 651820 | actives 3.4% (n = 340,000)
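Antiviral activity was scored by luciferase reporter output from cells infected with HCVcc-Cre (~0.5 moi) in presence of compound, 44 h infection period, cells seeded 1,000/well 4 h prior.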
Pf growth 48h: inhibits P. falciparum growth in the first generation, 48 h; AID 504832; actives 5.9% (n = 310,000); Potency, µM (top dose mostly 28.7 µM), most hits filed as inhibitors; P. falciparum luciferase growth in erythrocytes, 48 h
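A one-generation exposure of luciferase-tagged malaria parasites in RPMI 1640/Albumax erythrocyte culture, 37 C and 5% CO2. Inhibition is inferred from decreased luminescence after adding detection reagent.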
Marburg entry inh: Marburg virus entry inhibition | actives 1.8% (n = 300,000) | Potency, µM (doses to about 37.8 µM), usual class: inhibitors | Marburg virus pseudotyped entry inhibition, cell reporter; calls by dose curve; tested in HEK293 cells
HCMV antiviral: blocks human cytomegalovirus replication; activity change, negative = inhibition, % at 57.5 µM; AID 1259415; HFF cells, HCMV-luciferase reporter, 72 h; stronger effect = lower value; actives 4.5% (n = 410,000); in the data active = activity change below about -60%; inconclusive = no clear call, values can overlap the other calls; inactive = above about -39%
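Steps: HFFs plated, 16 h 37C; compounds added; HCMV-luciferase added to MOI 1 PFU/cell; 72 h 37C; OneGlo reagent, 5 min room temperature; luminescence read, normalized to controls.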
Hits are given with their value; 0 = inactive; ? = inconclusive; - = no result shown; + = active, no number; [ ] = another dose, or the depositor's remark. Unless noted, calls follow the shape of the dose curve; as a rule, active = well fitted inhibition curve with a large enough effect; inconclusive = small, poorly fitted or top-dose-only effect, or another doubt; inactive = no such curve, though single readings can be large or run the other way.

SMILES | Lassa entry inh | Pf growth 96h | HCV inhibitor | Pf growth 48h | Marburg entry inh | HCMV antiviral
Cc1nc2scc(C)n2c(=O)c1S(=O)(=O)Nc1cccc(O)c1 | 0 | - | - | - | 0 | 0
CCOC(=O)/C(C#N)=C/c1cc(C)n(-c2ccccc2)c1C | ? | 0 | 32µM | - | ? | ?
COc1ccc(N2C(=O)CC(Sc3nnnn3-c3ccc(F)cc3)C2=O)cc1 (stereo not drawn) | ? | ? | ? | 0 | ? | 0
CC(OC(=O)c1ccco1)C(=O)NCc1cccs1 (stereo not drawn) | 0 | 12µM | 0 | 0 | 0 | 0
O=C(Cc1ccc([N+](=O)[O-])cc1)NCCc1c[nH]c2ccccc12 | - | - | - | - | - | 0
Cc1ccc(C(=O)NCC(c2ccc(F)cc2)N2CCOCC2)cc1S(=O)(=O)N1CCOCC1 (stereo not drawn) | 0 | - | 0 | - | 0 | 0
NC(=S)N/N=C/c1c[nH]c2ccc(OCc3ccccc3)cc12 | - | ? | 13µM | ? | - | -
CC(C)C(C(=O)NCc1ccco1)N(Cc1ccco1)C(=O)CNS(=O)(=O)c1ccccc1 (stereo not drawn) | 0 | 0 | 0 | 0 | 0 | 0
CCOc1ccc(NC(=O)CNC(=O)c2nn(-c3ccc(OC)cc3)c(=O)c3ccccc23)cc1 | - | 0 | 0 | 9.28µM | 0 | -64.7
COc1ccccc1C(c1nnnn1CCc1ccccc1)N1CCN(c2ccccc2)CC1 (stereo not drawn) | ? | ? | ? | 0 | ? | 0
O=C(NCCN1CCN(c2cccc(Cl)c2)CC1)c1ccc(CSc2nc3ccncc3[nH]2)cc1 | ? | ? | ? | 1.65µM | ? | -79.4
CCOC(=O)c1c(-c2cccs2)csc1NC(=O)CC(C)C | 0 | - | ? | ? | 0 | 0
O=C1[C@@H]2[C@H]3[C@H](O)[C@H](O)CC(=NOC[C@@H](O)COCc4ccco4)[C@H]3CC[C@H]2C(=O)N1c1ccc(F)cc1F | - | - | - | - | 0 | -
Cc1ccccc1OCC(=O)Nc1ccc(C)c(S(=O)(=O)N2CCCCCC2)c1 | ? | ? | ? | ? | ? | 0
Cc1cc(C)c2cc(C(=O)Nc3ccc(C)c(F)c3)[nH]c2c1 | 0 | ? | ? | 12µM | 0 | 0
COc1cc(C2c3cc4c(cc3C3OC(=O)C2C3CO)OCO4)cc(OC)c1OC (stereo not drawn) | - | - | - | - | - | -75.7
COc1ccccc1C(=O)Nc1ccc2c(c1)CC1(C(=O)N(C)C(=O)N(C)C1=O)C1CCCN21 (stereo not drawn) | 0 | 2.62µM | 0 | ? | 0 | 0
CCOC(=O)N1CCN(S(=O)(=O)c2ccc(F)c(C(=O)Nc3ccc(C)c(Cl)c3)c2)CC1 | ? | 0 | ? | 13µM | ? | 0
CCCCCCC(=O)Nc1ccc(C(=O)N/N=C/c2cccnc2)cc1 | 0 | ? | 0 | ? | 0 | 0
c1ccc(-n2nnnc2CN2CCOCC2)cc1 | - | 0 | 0 | 0 | - | -68.0
COC(=O)[C@@](NC(C)=O)(Nc1ccccn1)C(F)(F)F | - | - | - | - | 0 | -
Cc1ccc2c(c1)N(C(=O)CCC(=O)NCc1cccs1)CCO2 | 0 | - | - | - | 0 | 0
O=C(CN1C(=O)NC2(CCCCCC2)C1=O)c1ccc2c(c1)OCCO2 | ? | 8.28µM | ? | 0 | 0 | 0
Cc1ccc(C)c(N2CCN(c3nc4ccccc4n4nnnc34)CC2)c1 | 0 | - | - | - | ? | 0
CC(=O)Nc1nc(C)nc(-c2ccccc2OC(C)=O)n1 | 0 | ? | ? | 0 | ? | 0
SMILES | Lassa entry inh | Pf growth 96h | HCV inhibitor | Pf growth 48h | Marburg entry inh | HCMV antiviral
O=C(NCCOC(=O)Nc1cccc2ccccc12)OCc1ccccc1 | ? | - | 0 | - | 0 | 0
CCc1ccc(NC(=O)c2cc(-c3ccco3)on2)cc1 | 0 | 2.9µM | 0 | 0 | ? | 0
COc1ccc(N2CC(O)=C(c3nc(-c4ccc(Br)cc4)cs3)C2=N)cc1 | - | 0 | 0 | 0 | - | -67
CCOC(=O)c1c(C)[nH]c(C)c1S(=O)(=O)N1CCC(C(=O)Nc2ccc(C)cn2)CC1 | 0 | - | - | - | - | 0
N#Cc1ccc2c(c1)C[C@]1(CCCCN3C(=O)c4ccccc4C3=O)Oc3c(c(=O)oc4ccccc34)C2O1 | - | 0[5.75 µM] | - | 1.69µM | - | -
COc1cccc(NC(=O)Nc2nc(-c3ccc(OC)c(OC)c3)cs2)c1 | ? | 11.7µM | 2.82µM | ? | ? | -99.4
COc1cc(C(=O)Nc2ccc(OCc3cc(=O)n4cccc(C)c4n3)cc2)cc(OC)c1OC | 0 | - | - | - | - | 0
O=C(/C=C/c1ccccc1)N[C@H]1CC[C@@]23CCCN2C(=O)CCC[C@H]3[C@H]1Cc1ccccc1 | - | - | - | - | - | 0
c1ccc(Cn2nnnc2C(c2ccncc2)N2CCOCC2)cc1 (stereo not drawn) | 0 | 0.74µM | 0 | 0 | 0 | 0
Cc1ccc(C(=O)CSc2nnc3ccc4ccccc4n23)cc1 | 0 | - | - | - | 0 | 0
Nc1ccc(C(=O)N2CCCC2)cc1 | 0 | 0 | 0 | 0 | 0 | 0
COc1ccccc1-c1cc(C(=O)Nc2sc3c(c2C#N)CCC(C)C3)c2ccccc2n1 (stereo not drawn) | 0 | - | ? | 0 | 0 | 0
CCC(C)c1ccc(O)c(NC(=O)c2ncn[nH]2)c1 (stereo not drawn) | 0 | 3.29µM | ? | 0 | 0 | 0
COCCCNC(=O)CSc1nc2cc3c(cc2c(=O)n1CCCC(=O)NCc1ccc(OC)cc1)OCO3 | 0 | 10.4µM | ? | 0 | 0 | 0
Cn1c(SCC(=O)N2c3ccccc3CCc3ccccc32)nnc1-c1cc2ccccc2cc1O | 0 | 0 | ? | 1.9µM | ? | -65
CCCc1cc(=O)[nH]c(SCC(=O)c2c(N)n(C)c(=O)n(C)c2=O)n1 | 0 | 0 | 0 | 0 | 0 | 0
Cc1ccc(C)c(-n2nnnc2Sc2nc([N+](=O)[O-])nn2C)c1 | 0 | 0 | 0 | ? | ? | -70
O=S(=O)(Nc1cccc(-c2ccc(N3CCCCC3)nn2)c1)c1ccc(Cl)s1 | ? | - | - | - | - | 0
CCOC(=O)Nc1nc2ccc(Cn3cccc3)cc2[nH]1 | 0 | - | 0 | - | 0 | 0
COc1ccc(CCN2CC(C(=O)N(C)CC(=O)Nc3ccc(F)c(F)c3F)CC2=O)cc1OC (stereo not drawn) | 0 | - | 0 | - | ? | 0
CCCN1C(=O)c2cccc3c(N4CCCCC4)ccc(c23)C1=O | 0 | 13µM | 0 | 0 | ? | 0
O=Cc1c[nH]c2ccc(NC(=O)OCc3ccccc3)cc12 | ? | - | 0 | - | 13µM | 0
CC1C(c2ccc3c(c2)OCO3)c2cc3c(cc2OC1N1CCOCC1)OCO3 (stereo not drawn) | 0 | - | 0 | - | 0 | 0
O=C(CSc1nnc2ccccn12)Nc1ccccc1[N+](=O)[O-] | - | - | - | - | - | 0
CCc1nc2ccc(C(=O)NCc3cccs3)cn2c1N(CCC(C)C)CCN(C)C | - | - | - | - | - | 0
Nc1nc(CSc2ncccn2)nc(Nc2ccccc2)n1 | 0 | - | 0 | 0 | 0 | 0
Cc1ccccc1-c1nc(CS(=O)(=O)CC(=O)NC2CC2)c(C)o1 | - | 0 | 0 | 0 | - | 0
CN1OC(C)(CC(=O)NCCc2ccccc2)N=C1c1ccccc1F (stereo not drawn) | - | - | - | - | - | 0
Cn1cnc(S(=O)(=O)N2CCC(C(=O)NCc3ccccc3Cl)CC2)c1 | 0 | - | - | - | - | 0
